Source: PMC5540273 (PLoS ONE, 2017)

Legend:
Details in all cases: concentration: 1 μM, replicates: in singlicate; n = 1
[1] = test system: BLK
[2] = test system: BMPR1A
[3] = test system: BMPR1B
[4] = test system: BMPR2
[5] = test system: BMX
[6] = test system: BRAF
[7] = test system: T1, BRK
T1 construct: gene PTK6

[8] = test system: BRSK1
[9] = test system: BRSK2
[10] = test system: BTK
[11] = test system: BUB1
[12] = test system: CAMK1B
[13] = test system: CAMK1D
[14] = test system: CAMK1G
[15] = test system: CAMK1
[16] = test system: CAMK2A
[17] = test system: CAMK2B
[18] = test system: CAMK2D
[19] = test system: CAMK2G
[20] = test system: CAMK4
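Note: KINOMEscan kinase panel screen.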

Row | Structure (SMILES) | %Inh [1] [%] | %Inh [2] [%] | %Inh [3] [%] | %Inh [4] [%] | %Inh [5] [%] | %Inh [6] [%] | %Inh [7] [%] | %Inh [8] [%] | %Inh [9] [%] | %Inh [10] [%] | %Inh [11] [%] | %Inh [12] [%] | %Inh [13] [%] | %Inh [14] [%] | %Inh [15] [%] | %Inh [16] [%] | %Inh [17] [%] | %Inh [18] [%] | %Inh [19] [%] | %Inh [20] [%]
1 | CCCCCc1nc2c(N)ncnc2n1CCCCC [SKF-97255] | 16 | 19 | 0 | 40 | 3 | 0 | 0 | 0 | 22 | 0 | 0 | 0 | 0 | 15 | 0 | 0 | 0 | 6 | 0 | 21
2 | Cn1ccc2ncnc(Oc3ccc(NC(=O)Nc4ccncc4)c(Cl)c3)c21 | 0 | 1 | 0 | 20 | 0 | 0 | 0 | 0 | 0 | 0 | 11 | 0 | 0 | 0 | 0 | 0 | 0 | 0 | 0 | 7
3 | O=C(NCCNc1ccnc(Nc2ccc(F)cc2)n1)Nc1ccccc1F [GSK1379880] | 6 | 0 | 0 | 0 | 0 | 0 | 6 | 0 | 0 | 0 | 31 | 0 | 0 | 0 | 0 | 0 | 0 | 0 | 0 | 0
4 | COC(=O)Nc1nc2cc(Oc3ccc(NC(=O)Nc4cc(F)ccc4F)cc3)ccc2[nH]1.Cl [GW701424] | 25 | 0 | 0 | 24 | 9 | 53 | 0 | 0 | 0 | 6 | 77 | 27 | 20 | 7 | 4 | 0 | 0 | 20 | 11 | 0
5 | CCn1cnc2c(N)ncnc21 [GW345098] | 12 | 24 | 15 | 35 | 41 | 0 | 8 | 5 | 0 | 0 | 3 | 0 | 10 | 0 | 9 | 6 | 8 | 0 | 0 | 1
6 | NS(=O)(=O)CCc1cccc(Nc2nccc(-c3c(-c4cccc(NC(=O)c5c(F)cccc5F)c4)nn4ccccc34)n2)c1 [GSK336735] | 99.7 | 0 | 0 | 0 | 94.6 | 89 | 96 | 8 | 20 | 94.6 | 77 | 0 | 29 | 0 | 53 | 0 | 0 | 4 | 14 | 0
7 | COc1ccc(CNC(=O)NC2CCN(c3ccnc(Nc4ccc(OC)cc4)n3)C2)cc1 (stereo not drawn) [GSK1379727] | 43 | 0 | 0 | 30 | 6 | 0 | 9 | 0 | 0 | 12 | 56 | 47 | 21 | 0 | 18 | 0 | 0 | 0 | 8 | 0
8 | Cc1nnc(-c2ccc3ncc(-c4ccc(S(C)=O)cc4)n3c2)o1 (stereo not drawn) | 0 | 9 | 16 | 18 | 0 | 62 | 14 | 14 | 0 | 24 | 16 | 6 | 0 | 26 | 0 | 0 | 0 | 25 | 27 | 0
9 | Cc1cccc(-c2nc(Nc3ccc4ncsc4c3)c3ccccc3n2)n1 [GW867588] | 11 | 0 | 0 | 15 | 0 | 7 | 0 | 0 | 0 | 0 | 47 | 21 | 14 | 0 | 26 | 0 | 0 | 2 | 9 | 0
